Assay in all cases: yeast three-hybrid, YBZ-1, SC-Leu-His + 0.5 mM 3-AT, 4 days
Holding throughout (conditions): tags: N-Gal4 AD-HA kept; label: inside an RPR1-promoter hybrid RNA with tandem MS2 sites; ssRNA

One test has as its target PUM1 PUF domain R8-RYF (Homo sapiens, UniProt Q14671 828-1176, N1122R;Q1126F). Summed up:
(§1)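 Pumilio-1 PUF domain libraries, randomized (NNK) at the three base-contacting residues of each repeat, were co-expressed with matching RNA elements from a centromeric plasmid in strain YBZ-1 (LexA–MS2 coat fusion, HIS3 reporter). Transformants were plated on SC-Leu (input) and SC-Leu-His + 0.5 mM 3-AT (selection) for four days, and repeat regions were PCR-amplified and Illumina-sequenced. The interaction score is the log2 change in variant frequency from input to selection, with pseudocount 1 where absent.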

For another test, the target named is PUM1 PUF domain R3-YYA (Homo sapiens, UniProt Q14671 828-1176, C935Y;R936Y;Q939A). The method in brief: as §1
The target in a further test is PUM1 PUF domain R3-RAQ (Homo sapiens, UniProt Q14671 828-1176, C935R;R936A). The method in brief:
as §1

The next test addresses PUM1 PUF domain R3-WAR (Homo sapiens, UniProt Q14671 828-1176, C935W;R936A;Q939R). The method in brief:
as §1

Another test addresses PUM1 PUF domain R5-GRK (Homo sapiens, UniProt Q14671 828-1176, C1007G;Q1011K). The method in brief:
as §1

Another test deals with PUM1 PUF domain R7-GND (Homo sapiens, UniProt Q14671 828-1176, S1079G;E1083D). The method in brief:
as §1

The next test concerns the target PUM1 PUF domain R5-RYI (Homo sapiens, UniProt Q14671 828-1176, C1007R;R1008Y;Q1011I). Summed up: as §1
The target of a further test is PUM1 PUF domain R4-SQR (Homo sapiens, UniProt Q14671 828-1176, N971S;H972Q;Q975R). The method in brief: as §1
The next test concerns the target PUM1 PUF domain R4-WGA (Homo sapiens, UniProt Q14671 828-1176, N971W;H972G;Q975A). The method in brief:
as §1

A further test has as its target PUM1 PUF domain R4-KGY (Homo sapiens, UniProt Q14671 828-1176, N971K;H972G;Q975Y). Summed up:
as §1

Chain of PUM1 PUF domain R5-GRK (Q14671 828-1176 C1007G/Q1011K): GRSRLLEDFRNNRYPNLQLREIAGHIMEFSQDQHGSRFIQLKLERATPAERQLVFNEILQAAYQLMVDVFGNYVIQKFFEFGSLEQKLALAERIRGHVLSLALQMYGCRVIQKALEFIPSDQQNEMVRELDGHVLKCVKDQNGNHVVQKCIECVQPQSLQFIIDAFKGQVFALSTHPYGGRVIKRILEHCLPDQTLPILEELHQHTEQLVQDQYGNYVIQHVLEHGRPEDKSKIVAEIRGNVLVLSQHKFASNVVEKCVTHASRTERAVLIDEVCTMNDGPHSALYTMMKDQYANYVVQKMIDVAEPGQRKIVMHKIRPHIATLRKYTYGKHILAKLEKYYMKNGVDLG
Chain of PUM1 PUF domain R4-WGA (Q14671 828-1176 N971W/H972G/Q975A): as the sequence (Q14671 828-1176 C1007G/Q1011K) above, with N144W, H145G, Q148A, G180C, K184Q counted along it
Chain of PUM1 PUF domain R3-WAR (Q14671 828-1176 C935W/R936A/Q939R): as the sequence (Q14671 828-1176 C1007G/Q1011K) above, with C108W, R109A, Q112R, G180C, K184Q counted along it
Chain of PUM1 PUF domain R4-KGY (Q14671 828-1176 N971K/H972G/Q975Y): as the sequence (Q14671 828-1176 C1007G/Q1011K) above, with N144K, H145G, Q148Y, G180C, K184Q counted along it
Chain of PUM1 PUF domain R5-RYI (Q14671 828-1176 C1007R/R1008Y/Q1011I): as the sequence (Q14671 828-1176 C1007G/Q1011K) above, with G180R, R181Y, K184I counted along it
Chain of PUM1 PUF domain R3-YYA (Q14671 828-1176 C935Y/R936Y/Q939A): as the sequence (Q14671 828-1176 C1007G/Q1011K) above, with C108Y, R109Y, Q112A, G180C, K184Q counted along it
Chain of PUM1 PUF domain R3-RAQ (Q14671 828-1176 C935R/R936A): as the sequence (Q14671 828-1176 C1007G/Q1011K) above, with C108R, R109A, G180C, K184Q counted along it
Chain of PUM1 PUF domain R7-GND (Q14671 828-1176 S1079G/E1083D): as the sequence (Q14671 828-1176 C1007G/Q1011K) above, with G180C, K184Q, S252G, E256D counted along it
Chain of PUM1 PUF domain R8-RYF (Q14671 828-1176 N1122R/Q1126F): as the sequence (Q14671 828-1176 C1007G/Q1011K) above, with G180C, K184Q, N295R, Q299F counted along it
Chain of PUM1 PUF domain R4-SQR (Q14671 828-1176 N971S/H972Q/Q975R): as the sequence (Q14671 828-1176 C1007G/Q1011K) above, with N144S, H145Q, Q148R, G180C, K184Q counted along it

Take “GGCUAGAACUAGUGGAUCCCCCGGCGCCCGGCGGCUCGAGCCCGGGUAAGCGUAAAUAGUCUGCAUGCCGCCGGGCGCCAUGCCUGCAGGUCGACUCUAGAAAACAUG”: the binding signal with PUM1 PUF domain R8-RYF was 4.88 log2 enrichment (interaction score).
On to “GGCUAGAACUAGUGGAUCCCCCGGCGCCCGGCGGCUCGAGCCCGGGUAAGUGUAAUUAGUCUGCAUGCCGCCGGGCGCCAUGCCUGCAGGUCGACUCUAGAAAACAUG”, for which the binding signal was 3.25 log2 enrichment (interaction score) in the test with PUM1 PUF domain R3-YYA, 3.8 log2 enrichment (interaction score) in the test with PUM1 PUF domain R3-RAQ and 2.65 log2 enrichment (interaction score) in the test with PUM1 PUF domain R3-WAR.
For the sequence “GGCUAGAACUAGUGGAUCCCCCGGCGCCCGGCGGCUCGAGCCCGGGUAAGUGUGAAUAGUCUGCAUGCCGCCGGGCGCCAUGCCUGCAGGUCGACUCUAGAAAACAUG”, the binding signal with PUM1 PUF domain R5-GRK is 1.55 log2 enrichment (interaction score).
On to “GGCUAGAACUAGUGGAUCCCCCGGCGCCCGGCGGCUCGAGCCCGGGUAAGUUUAAAUAGUCUGCAUGCCGCCGGGCGCCAUGCCUGCAGGUCGACUCUAGAAAACAUG”, for which, in the test with PUM1 PUF domain R7-GND, the binding signal was 3.28 log2 enrichment (interaction score).
With “GGCUAGAACUAGUGGAUCCCCCGGCGCCCGGCGGCUCGAGCCCGGGUAAGUGUCAAUAGUCUGCAUGCCGCCGGGCGCCAUGCCUGCAGGUCGACUCUAGAAAACAUG”, the values for the binding signal with PUM1 PUF domain R5-RYI and with PUM1 PUF domain R5-GRK were 3.71 log2 enrichment (interaction score) and 2.77 log2 enrichment (interaction score), respectively.
Regarding “GGCUAGAACUAGUGGAUCCCCCGGCGCCCGGCGGCUCGAGCCCGGGUAAGUGUAAGUAGUCUGCAUGCCGCCGGGCGCCAUGCCUGCAGGUCGACUCUAGAAAACAUG”, in the test with PUM1 PUF domain R3-WAR, the binding signal is 2.85 log2 enrichment (interaction score).
“GGCUAGAACUAGUGGAUCCCCCGGCGCCCGGCGGCUCGAGCCCGGGUAAGUGUACAUAGUCUGCAUGCCGCCGGGCGCCAUGCCUGCAGGUCGACUCUAGAAAACAUG”: the binding signal with PUM1 PUF domain R4-SQR was 3.07 log2 enrichment (interaction score); with PUM1 PUF domain R4-WGA, 3.39 log2 enrichment (interaction score).
As to “GGCUAGAACUAGUGGAUCCCCCGGCGCCCGGCGGCUCGAGCCCGGGUAAGUGUAAAUAGUCUGCAUGCCGCCGGGCGCCAUGCCUGCAGGUCGACUCUAGAAAACAUG”, the binding signal in the test with PUM1 PUF domain R4-KGY was 4.05 log2 enrichment (interaction score); in the test with PUM1 PUF domain R5-GRK it was 3.37 log2 enrichment (interaction score); in the test with PUM1 PUF domain R4-WGA, 3.8 log2 enrichment (interaction score).
Regarding “GGCUAGAACUAGUGGAUCCCCCGGCGCCCGGCGGCUCGAGCCCGGGUAAGUGUUAAUAGUCUGCAUGCCGCCGGGCGCCAUGCCUGCAGGUCGACUCUAGAAAACAUG”, the binding signal with PUM1 PUF domain R5-GRK was 4.85 log2 enrichment (interaction score).

Source of the values: paper PMC8384837, “Expanding the binding specificity for RNA recognition by a PUF domain”.
